This is an account of results in PubChem BioAssay AID1456 (Vanderbilt High Throughput Screening Facility, 2008).

Hit rate of the full screen: of about 190,000 compounds, about 4,100 (2.2%) were called active. The list comes from a sample in which actives are over-represented; it also holds similar structures and randomly drawn compounds. Unmarked numbers belong to inactive results.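 Rule for the calls: active = thallium flux slope and its plate-corrected score both differing from the plate sample mean at a set confidence after two filtering rounds, in either direction; inactive = the rest.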

The target of the assay is Solute carrier family 12 member 5 (Homo sapiens) (UniProt Q9H2X9). The assay is described as follows: KCC2 cotransporter modulators, thallium flux, primary screen, cell-based, HEK293 KCC2, FluoZin-2 fluorescence, MLSMR (AID 1456).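 Note: slope of fluorescence scaled to starting intensity during 10 to 20 s after thallium.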 As to conditions: KCC2 cells, thallium flux FluoZin-2 fluorescence; at 10 µM.
Solute carrier family 12 member 5 (Homo sapiens), sequence (Q9H2X9 whole entry, looked up): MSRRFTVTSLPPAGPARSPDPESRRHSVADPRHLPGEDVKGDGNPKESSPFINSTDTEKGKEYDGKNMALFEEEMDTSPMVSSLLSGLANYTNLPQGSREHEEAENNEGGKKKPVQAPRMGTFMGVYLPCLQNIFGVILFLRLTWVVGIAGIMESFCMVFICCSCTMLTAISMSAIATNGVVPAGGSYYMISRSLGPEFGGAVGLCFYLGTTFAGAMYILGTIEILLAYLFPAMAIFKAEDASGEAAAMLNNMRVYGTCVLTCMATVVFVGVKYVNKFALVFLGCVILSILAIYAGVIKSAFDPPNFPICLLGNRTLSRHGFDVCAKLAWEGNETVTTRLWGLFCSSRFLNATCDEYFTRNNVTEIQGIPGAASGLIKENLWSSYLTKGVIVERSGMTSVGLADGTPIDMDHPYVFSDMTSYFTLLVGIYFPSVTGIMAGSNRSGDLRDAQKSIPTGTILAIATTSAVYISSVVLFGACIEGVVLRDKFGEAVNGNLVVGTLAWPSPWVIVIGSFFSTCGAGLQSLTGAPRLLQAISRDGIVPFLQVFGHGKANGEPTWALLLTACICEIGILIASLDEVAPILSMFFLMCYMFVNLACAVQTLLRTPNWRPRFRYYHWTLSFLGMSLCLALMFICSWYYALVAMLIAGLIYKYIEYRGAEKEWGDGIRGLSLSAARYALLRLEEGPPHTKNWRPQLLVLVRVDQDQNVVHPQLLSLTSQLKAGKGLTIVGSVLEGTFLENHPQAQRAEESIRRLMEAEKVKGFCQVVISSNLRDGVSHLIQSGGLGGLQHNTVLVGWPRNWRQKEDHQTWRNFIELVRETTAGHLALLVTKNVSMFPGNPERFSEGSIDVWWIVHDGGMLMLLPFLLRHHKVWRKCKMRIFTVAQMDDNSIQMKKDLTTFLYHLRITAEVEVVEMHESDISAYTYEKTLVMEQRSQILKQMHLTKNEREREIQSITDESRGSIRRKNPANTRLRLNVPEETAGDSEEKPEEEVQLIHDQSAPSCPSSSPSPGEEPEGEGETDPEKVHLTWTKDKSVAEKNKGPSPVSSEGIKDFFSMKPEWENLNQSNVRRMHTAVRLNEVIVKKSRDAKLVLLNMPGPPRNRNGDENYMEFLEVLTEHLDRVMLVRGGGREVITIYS
Take `COC(=O)c1c(C)oc(C)c1S(=O)(=O)NCc1ccc(Cl)cc1`: the B-score of Tl+ flux slope (higher = more flux/activation; lower = inhibition) was -0.208.

For the molecule `O=C(C1CCN(c2nnc(-n3cccc3)s2)CC1)N1CCc2ccccc2C1`, the B-score of Tl+ flux slope (higher = more flux/activation; lower = inhibition) is -3.67 (active). With `c1ccc2c(CSCc3nc4ccccc4[nH]3)cccc2c1`, the B-score of Tl+ flux slope (higher = more flux/activation; lower = inhibition) was -2.07. Turning to `COc1ccc(C)cc1S(=O)(=O)NCCc1ccccc1`, the B-score of Tl+ flux slope (higher = more flux/activation; lower = inhibition) was 0.198.

On to `Oc1oc(-c2ccccc2Br)nc1/C=N/c1ccccn1`, for which the B-score of Tl+ flux slope (higher = more flux/activation; lower = inhibition) was 1.39. With `CC(C)n1c(O)c(N=Nc2ccccn2)c2ccccc21` the figure was 5.67 (active); with `O=C(Nc1ccc(-c2nnc(-c3ccccc3)o2)cc1)c1ccc(Br)o1`, 1.83. In the case of `Cc1ccc(COc2ccc(C(=O)NN)cc2)cc1`, the B-score of Tl+ flux slope (higher = more flux/activation; lower = inhibition) was -0.198. With `C/C(=N\NC(=S)Nc1ccc(C)cc1)c1cc2ccccc2o1` the figure was 90.2 (active); with `COC(=O)c1sccc1NC(=O)COc1ccc(Cl)cc1`, 0.143.

Consider `CCCc1nc2sc3c(c2c(=O)n1NC(=O)CCCl)CCCC3`, for which the B-score of Tl+ flux slope (higher = more flux/activation; lower = inhibition) was -1.28. `CN(CC(O)COc1ccc(S(=O)(=O)N2CCOCC2)cc1Cl)C1CCCCC1` (configuration not stated): the B-score of Tl+ flux slope (higher = more flux/activation; lower = inhibition) is 0.0176. With `Cc1ccc(C)c(NC(=S)NNC(=S)Nc2ccc(C(C)C)cc2)c1` the figure was 4.26 (active). With `CCn1c(Cc2cccs2)nnc1SCC(=O)c1ccc(C)cc1` the figure was -1.23; with `C=CCn1c(=S)[nH]c2scc(-c3ccco3)c2c1=O`, 111 (active); with `Cn1c(CCC(=O)Nc2ccccc2F)nnc1SCC(=O)Nc1ccccc1Cl`, -0.846. With `[O-][N+]12CCCCC1CCCC2CO` (configuration not stated) the figure was -0.0478; with `O=C(Nc1ccccc1)c1cc2ccccc2[nH]1`, -1.8. With `Cc1nnsc1C(=O)NCc1c(F)cccc1Cl`, the B-score of Tl+ flux slope (higher = more flux/activation; lower = inhibition) is 0.221. The same measure for `COc1cc(C=O)ccc1Oc1nnnn1-c1ccccc1`: -0.736; for `COC(=O)c1cc2c(N)c(C(=O)c3ccc(Cl)cc3)sc2nc1C(OC)OC`: 0.11; for `N#Cc1nc(COc2ccc(-c3ccccc3)cc2)oc1NCc1cccnc1`: -4.77 (active).

On to `O=C(O)c1cccnc1Sc1ncnc2sc3c(c12)CCC3`, for which the B-score of Tl+ flux slope (higher = more flux/activation; lower = inhibition) was 2.47. Consider `CCOc1cccc(C(=O)Nc2nnc(-c3cccs3)s2)c1`, for which the B-score of Tl+ flux slope (higher = more flux/activation; lower = inhibition) is -0.21. With `Cc1ccc(C(=O)N/N=C\c2cc(Br)c(Br)o2)cn1` the figure was 1.86; with `CCC(O)CNc1nc(-n2nc(C)cc2C)nc2sc3c(c12)CC(C)(C)OC3` (configuration not stated), -1.67. With `C#CCNC(=O)C1=C[C@@H](c2ccccc2)[C@H](CCCO)[C@@H](OCC)O1` the figure was 0.698; with `O=C(Nc1ccc(Br)cn1)c1ccc([N+](=O)[O-])o1`, 0.106. With `C=CCn1c(-c2ccc3[nH]c(C)c(C)c3c2)n[nH]c1=S` the figure was -0.00959.

`CN(C)c1ccc(/C=C/C(=O)c2ccc(O)cc2)cc1[N+](=O)[O-]`: the B-score of Tl+ flux slope (higher = more flux/activation; lower = inhibition) was -1.51. Consider `O=C(Nc1ccc(S(=O)(=O)Nc2nccs2)cc1)c1cc(-c2ccncc2)nc2ccccc12`, for which the B-score of Tl+ flux slope (higher = more flux/activation; lower = inhibition) was -0.477. The same measure for `Oc1ccc2ccccc2c1N=Nc1nccs1`: 111 (active); for `COc1cccc(C(=O)n2ccc(-c3cccs3)n2)c1`: 0.604; for `Cc1ccc(NC(=O)Nc2cc(-c3ccccc3)nn2C)cc1Cl`: 0.308. The same measure for `CCc1nnc(NC(=O)c2sc3nc(C)cc(COC)c3c2N)s1`: 0.922; for `Cc1cc(C)cc(C(=O)NCC(=O)OCC(=O)N2CCCCC2)c1`: 1.11; for `Cc1ccc2c(c1)nnc1nnc(SCC(=O)O)n12`: -0.0291. For `C=CCNC(=S)N/N=C/c1ccc(C)s1`, the B-score of Tl+ flux slope (higher = more flux/activation; lower = inhibition) was 14 (active). The same measure for `CC1CN(/C=C/C(=O)C(F)(F)F)CC(C)O1` (configuration not stated): 1.01. The same measure for `COc1ccc(OCc2n[nH]c(=S)n2N)cc1`: 0.178. The same measure for `O=C(Nc1ccn(Cc2ccccc2)n1)c1cccc(F)c1`: -4.17 (active); for `Cc1ccccc1NC(=S)Nc1cccc([N+](=O)[O-])c1`: 0.705.

For `O=C1N(c2ccccc2)C(=Nc2ccccc2)SC12CC2`, the B-score of Tl+ flux slope (higher = more flux/activation; lower = inhibition) was -0.447.

`COC(=O)c1nc2ccccc2s1`: the B-score of Tl+ flux slope (higher = more flux/activation; lower = inhibition) was -0.0154. The same measure for `CCOC(=O)C1CCN(c2c(Nc3cc(C)cc(C)c3)c(=O)c2=O)CC1`: 0.776. The same measure for `CCn1c(SCC(=O)N/N=C/c2ccccc2OCC(=O)O)nnc1-c1ccc(C(C)(C)C)cc1`: -0.932. With `O=C(CNC(=O)c1ccco1)OCC(=O)c1ccccc1` the figure was 7.3 (active).
